From PubChem
Shown are actives, neighbours in structure and some others; about 0.57% of the full set was active somewhere.
ALOX12 inhib: blocks human 12-lipoxygenase activity; purified 12-hLO, xylenol orange hydroperoxide absorbance; hit rate 0.12% among 150,000; P18054; Potency, µM (highest dose often 57.1 µM), without a hit: at the highest dose activity change, negative = inhibition, usual class: inhibitors; AID 1452; note: potency is the fitted concentration of half-maximal effect; nearly all actives have a fitted effect of over 55% in size
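Purified human 12hLO (150 nM), preincubated 15 min with compound, then 40 uM arachidonic acid for 30 min, room temperature, Hepes pH 7.0 with 0.01% Triton X-100. Hydroperoxide detected by ferrous iron/xylenol orange; 573/405 nm absorbance ratio gives reaction progress.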
IMPase Li cell: IMPase inhibition in cells with lithium potentiation; CHO-M1 cells, IP1 TR-FRET (IP-One), carbachol + lithium; Potency, µM (top dose mostly 59.4 µM), for inactives: at the top dose activity, negative = IMPase inhibition, hits mostly inhibitors; hit rate 0.35% among 210,000; AID 1457;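 note: IP1 builds up when IMPase is blocked and the TR-FRET signal falls; potency is the fitted concentration of half-maximal effect; plate controls were basal vehicle for no effect and high inhibitor control for full effect; nearly all actives have a fitted effect of over 50% in size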
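Concentration–response in CHO-M1 cells, lithium-potentiated; 30 min at 37C. IP1 detected by competitive TR-FRET after 10 min lysis at RT. Hill-fitted AC50.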
IMPase cell inh: IMPase inhibition in cells; P97697; inhibition (IP1 accumulation), % at 46.1 µM; 120,000 tested, under 10 active; CHO-M1 cells, IP1 accumulation, HTRF TR-FRET ratio; AID 901; active = well fitted curve in the direction sought with a large enough effect in the signal ratio, not every such curve was filed as active; inconclusive = small, poorly fitted or top-dose-only effect, or a change in a side signal; inactive = no such curve, though single readings can be large or run the other way; the % refers to the signal ratio;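 note: cells stimulated with carbachol in lithium chloride buffer; plate controls were DMSO basal wells for no effect and reference inhibitor wells for full effect; higher means more IMPase inhibition seen as more IP1 and lower FRET ratio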
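Seeded CHO-M1 cells were dosed with compound at up to 46 uM, stimulated with carbachol for 30 min, then lysed in IP-One detection reagents. Higher IP1 lowers the TR-FRET signal.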
ALOX15B inhib: 15-hLO-2 (ALOX15B) enzyme inhibition; purified 15hLO-2, xylenol orange hydroperoxide absorbance; Potency, µM (highest dose often 57.1 µM), for inactives: top-dose activity change, negative = inhibition, usual class: inhibitors; hit rate 0.56% among 110,000; O15296; note: potency is the fitted concentration of half-maximal effect; nearly all actives have a fitted effect of over 60% in size
Target sequence (O15296 whole entry, looked up): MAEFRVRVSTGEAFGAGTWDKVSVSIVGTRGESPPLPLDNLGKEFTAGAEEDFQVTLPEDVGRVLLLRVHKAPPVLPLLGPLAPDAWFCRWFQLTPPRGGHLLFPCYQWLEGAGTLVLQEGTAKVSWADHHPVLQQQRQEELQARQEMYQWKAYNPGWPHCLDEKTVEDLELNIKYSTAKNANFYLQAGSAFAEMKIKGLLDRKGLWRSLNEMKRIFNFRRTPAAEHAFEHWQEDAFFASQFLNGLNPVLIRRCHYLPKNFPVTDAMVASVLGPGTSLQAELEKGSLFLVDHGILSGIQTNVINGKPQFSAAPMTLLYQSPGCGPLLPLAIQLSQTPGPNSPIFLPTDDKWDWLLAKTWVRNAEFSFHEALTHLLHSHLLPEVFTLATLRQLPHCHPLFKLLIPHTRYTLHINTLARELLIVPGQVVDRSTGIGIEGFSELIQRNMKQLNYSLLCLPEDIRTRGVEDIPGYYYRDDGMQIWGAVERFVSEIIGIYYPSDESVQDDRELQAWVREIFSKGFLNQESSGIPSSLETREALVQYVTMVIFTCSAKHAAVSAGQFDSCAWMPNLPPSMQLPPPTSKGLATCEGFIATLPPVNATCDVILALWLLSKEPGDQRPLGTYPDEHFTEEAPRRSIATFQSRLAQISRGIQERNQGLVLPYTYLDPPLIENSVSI
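Read-out: hydroperoxide product oxidises ferrous iron, measured as xylenol orange complex via the 573-to-405 nm absorbance ratio after 30 min. Reaction: 50 nM enzyme, 15 min compound preincubation, 45 uM arachidonic acid, 90 min RT, Hepes pH 7.5 with Triton X-100.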
Active calls of the source: *; ? = inconclusive; / = no result given; ! = repeats disagree; [ ] = another dose, or the depositor's remark. Unless noted, calls come from the whole dose curve; as a rule, active = well fitted curve in the direction sought with a large enough effect; inconclusive = small, poorly fitted or top-dose-only effect, or another doubt; inactive = no such curve, though single readings can be large; an effect the other way counts as inactive or inconclusive. Unless noted, % is set by controls: 0 for no effect and ±100 for the full control effect.

SMILES	ALOX12 inhib	IMPase Li cell	IMPase cell inh	ALOX15B inhib
Cc1nc(SCC(=O)Nc2ccccc2C(F)(F)F)c(C#N)c(C)c1CC(=O)c1ccc(Br)cc1	0.2%	10µM*	6.3	-5.5%
NC(=S)NNc1cc(Cl)cc(Cl)c1	?	11.3%[38.3 µM]	7.7	2.51µM*
CC1=C(C(=O)Nc2ccc([N+](=O)[O-])cc2)C(c2cccc(C(F)(F)F)c2)NC(=S)N1c1ccccc1 (configuration not stated)	22.4µM*	16.9%[38.3 µM]	-2.5	?
O=C(Nc1nnc(C2CC2)s1)c1cc2c(s1)CCCCCC2	-5.8%	10µM*	1.4	14.2%
C[C@@H](C(=O)O)c1ccc(N2Cc3ccccc3C2=O)cc1	-3.0%[25.6 µM]	-3.7%	-1.2[20.6 µM]	9.1%[25.6 µM]
COc1ccc(Oc2ncc3nc(C)c(=O)n(C4CC4)c3n2)cc1	2.0%	7.7%	/	4.2%
Cc1ccc(/C(C#N)=C\c2ccc(N3CCOCC3)o2)cc1	-24.1%	24.7%	4.4	12.6µM*
CCC(CC)C(=O)Nc1cccc(S(=O)(=O)c2cccc(NC(=O)C(CC)CC)c2)c1	4.0%	11.2µM*	-9.9	8.5%
COc1ccc(-c2nc3cnc(N(C)C)nc3n(-c3ccccc3)c2=O)cc1	/	-5.2%	/	-4.0%
N#Cc1c(-c2ccc3c(c2)OCO3)ccn2nc(-c3cccc(C(F)(F)F)c3)nc12	-13.7%	12.6µM*	11.0	-8.7%
Cc1cc(C)c(OCC(=O)Nc2ccc3c(c2)OCO3)cc1C	-9.7%	10µM*	-7.3	-2.1%
CC(C)(C)NC(=S)Nc1ccc(Br)cc1	-26.5%	-0.1%[38.3 µM]	1.2	-29.6%
Cc1cc(C)cc(NC(=S)/N=C(\N)Nc2nc(C)c3ccccc3n2)c1	-1.5%	4.5%	-1.8	/
CCCCCCc1cc2cc(-c3nnc(-c4ccccc4O)o3)c(=O)oc2cc1O	-15.5%	-1.9%[38.3 µM]	-3.9	25.1µM*
CC(C)N=c1scc(-c2ccco2)n1/N=C/c1ccc(O)c(O)c1	?	7.5%[38.3 µM]	12.5	12.6µM*
Cc1c(/C(O)=C2/C(=O)C(=O)N(Cc3cccnc3)C2c2cccs2)cnn1-c1ccccc1 (configuration not stated)	-15.3%	7.08µM*	?	-10.3%
COc1ccccc1OC[C@H](O)CN1CCN(CC(=O)Nc2c(C)cccc2C)CC1	2.8%	/	3.6	10.4%
COc1cc([N+](=O)[O-])cc2sc(NC(=O)C(C)(C)C)nc12	/	6.0%	/	/
CC(C)(C)c1ccc(O)c(O)c1	-14.2%	-10.3%	/	5.01µM*
O=C(CSc1nc2ccccc2c(=O)n1Cc1ccccc1)NCc1ccco1	4.3%	10µM*	-20.5	-12.6%
N.N.N.N.N.N.N.N.N.N.N.N.N.N.O.O.[Ru].[Ru].[Ru]	-13.4%	/	5.8	-4.4%
COc1ccccc1-c1cc(C(=O)Nc2ccc(F)cc2F)no1	-3.2%	8.91µM*	?	-11.8%
Cc1nc(SC2CCOC2=O)c2c(C)c(C)sc2n1 (configuration not stated)	2.6%	7.08µM*	?	4.1%
C=CCn1c(NC(=O)c2ccc(Br)o2)c(S(=O)(=O)c2ccccc2)c2nc3ccccc3nc21	-25.0%	10µM*	-19.1	?
N#C/C(=C/c1ccc(N2CCCCC2)o1)c1cccc(F)c1	-25.3%	30.5%[38.3 µM]	-0.2	10µM*
SMILES	ALOX12 inhib	IMPase Li cell	IMPase cell inh	ALOX15B inhib
CC(C)OC(=O)CNc1n[nH]c(=S)[nH]c1=O	/	11.2µM*	/	/
O=C(NCc1ccco1)c1cc(-c2cccs2)nc2ccccc12	-7.4%	-2.4%	-19.7	/
CCCCCCCCCCOCCC(=O)O	1.2%	-6.3%	/	/
CN1[C@@H]2CC[C@H]1CC(OC(=O)[C@@H](CO)c1ccccc1)C2 (some centres not stated)	-1.1%[25.6 µM]	/	/	4.0%[25.6 µM]
CCSc1cnn(-c2ccccc2)c(=O)c1SCC	1.2%	10µM*	?	-1.1%
O=c1ccn([C@@H]2O[C@@H](COP(=O)(O)OP(=O)(O)O)[C@H](O)[C@@H]2O)c(=O)[nH]1	-6.7%	/	3.5	-8.4%
Cn1c(C(=O)N2CCN(C(=O)c3ccco3)CC2)cc2c(=O)n3ccccc3nc21	-9.1%	10µM*	?	-13.0%
COc1ccc(-c2cc(-c3ccc(OC)cc3)c(C#N)c(SC)n2)cc1	3.2%	11.2µM*	-8.8	/
Cc1cc2nc(SCC(=O)Nc3nonc3C)c3c(c2cc1C)CCCC3	-4.5%	6.31µM*	-18.7	-0.8%
Cn1cnc([N+](=O)[O-])c1Sc1nc(N)nc2c1ncn2[C@H]1C[C@H](O)[C@@H](CO)O1	4.9%[11.4 µM]	11.1%	/	5.5%[11.4 µM]
S=C(NNc1ccnc2cc(Cl)ccc12)Nc1ccccc1Cl	-15.7%	19.1%	/	/
COc1cc(OC)c(C2CC(=O)N3CN(c4ccc(C)cc4)CSC3=C2C#N)cc1OC (configuration not stated)	?	-3.2%[38.3 µM]	4.1	?
CC(C)[C@@H](CC(=O)N[C@@H]1CCCC[C@H]1C(=O)N[C@H](CC(=O)N[C@@H](CCC(=O)O)CC(=O)O)Cc1c[nH]c2ccccc12)NC(=O)C[C@H](CO)NC(=O)[C@@H]1CNCC[C@H]1N	-1.8%	8.8%	/	/
Cc1cccc(NC(=O)c2cc3c([nH]c4ccccc43)c(C)n2)c1C	4.2%	-1.8%	3.0	/
COc1ccc(CCNC(=S)Nc2ccc(C)cc2C)cc1	?	-3.1%	/	/
O=C(NC1(O)C(=O)c2ccccc2C1=O)c1ccccc1	-26.4%	22.6%[38.3 µM]	4.4	25.1µM*
O=c1c(-c2ccc(Cl)cc2)nc2cnc(N3CCOCC3)nc2n1C[C@H]1CCCO1	/	6.8%	/	-6.2%
C=C1c2c(Cl)ccc(O)c2C(O)=C2C(=O)[C@@]3(O)C(O)=C(C(N)=O)C(=O)[C@@H](N(C)C)[C@@H]3[C@@H](O)[C@H]12	-5.8%[25.6 µM]	-8.5%	1.1[20.6 µM]	10.2%[25.6 µM]
Cc1ccc2oc(-c3cccc(NC(=O)Cc4cccs4)c3)nc2c1	0.4%	0.8%[38.3 µM]	3.6	-0.7%
C[C@H]1Cc2c(-c3ccccc3)nc3c(c2CO1)CN(S(=O)(=O)c1ccc2c(c1)OCCN2C)CC3	5.5%[11.4 µM]	8.7%	/	/
COC(=O)c1ccc(C2/C(=C(/O)c3ccc(OC)cc3)C(=O)C(=O)N2c2cc(C)on2)cc1 (configuration not stated)	-11.4%	10µM*	-6.9	13.5%
COc1ccc(C(=O)CSc2nc(N)nc(SC)c2C#N)cc1	0.4%	6.31µM*	-7.7	-18.0%
O=C(O)c1cc(-c2ccc3c(c2)OCO3)nc2ccc(Br)cc12	/	11.2µM*	/	/
O=C1C(=O)N(CCOCCO)C(c2ccccn2)/C1=C(\O)c1ccccc1 (configuration not stated)	-8.8%	/	-1.5	11.7%
O=C(C1=C(O)C(=O)N(CCc2ccccc2)C1c1cccs1)c1ccco1 (configuration not stated)	/	-21.9%	/	/
Nc1ncnc2c1c(I)cn2C1OC(CO)C(O)C1O (configuration not stated)	-1.0%	-6.7%	/	2.1%
CC(CO)(CO)N=Cc1cc(I)cc(I)c1O	-21.5%[11.4 µM]	-21.6%	/	0.4%[11.4 µM]
O=C(O)CSc1ncnc2c1oc1ccccc12	-0.9%	/	-28.4	-1.9%
COc1cc(C)ccc1OCCOc1cc(C)ccc1Cl	?	16.1%[38.3 µM]	17.1	15.8µM*
